Assay outcomes from PubChem.
AMA1 RON2 block = AMA1-RON2 (P. falciparum) interaction inhibition; 360,000 tested, 0.2% active; AlphaScreen AMA1-biotinylated RON2 peptide binding; Potency, µM (top dose mostly 58.2 µM), usual class: inhibitors; also: nearly all actives have a fitted effect of over 45% in size
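AMA1 (3D7) with his tag at 25 nM final met compounds first, then biotinylated RON2 peptide at 25 nM; detection used donor plus acceptor beads, 10 µg/mL apiece, read by AlphaScreen after 30 min at room temperature.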
VACV Venus inh = inhibitors of vaccinia virus (Venus reporter); Potency, µM (series often up to 36.5 µM), hits mostly inhibitors; 330,000 tested, 0.46% active; Vaccinia virus Venus reporter expression, fluorescence; calls by dose curve; tested in A549 cells; also: nearly all actives have a fitted effect of over 30% in size
Pf growth 96h = P. falciparum growth inhibition at 96 hour, primary screen for plastid delayed-death inhibitors | Potency, µM (doses to about 28.7 µM), usual class: inhibitors | 320,000 tested, 6.9% active | P. falciparum luciferase reporter growth, 96 h
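Two parasite generations (96 h, 37 C, 5% CO2) of compound exposure in infected erythrocytes (0.05% parasitemia, 2% hematocrit). Luciferase-reporter P. falciparum; decreased luminescence indicates inhibited growth, aimed at apicoplast-acting delayed death.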
Vaccinia mCherry = inhibitors of vaccinia virus infection (mCherry reporter signal). Vaccinia virus mCherry reporter infection, fluorescence. Potency, µM (doses to about 36.5 µM), most hits filed as inhibitors. 310,000 tested, 0.63% active. AID 720579; calls by dose curve; tested in A549 cells; also: nearly all actives have a fitted effect of over 35% in size
Pf growth 48h = P. falciparum growth inhibition at 48 hours (one generation) | P. falciparum luciferase growth in erythrocytes, 48 h | Potency, µM (titrated, usually from 28.7 µM), most hits filed as inhibitors | 310,000 tested, 5.9% active | AID 504832
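Read-out is firefly luciferase luminescence from an integrated reporter in P. falciparum, so falling signal marks reduced parasite growth. Infected erythrocytes were at 2% hematocrit and 0.1% parasitemia (final) in Albumax-supplemented RPMI 1640.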
Each line names hits and unclear results; the compound was inactive in the other large screens. Most compounds without a hit are left out; they make up all but 8.7% or so of the library. Unless noted, calls follow the shape of the dose curve; as a rule, active = well fitted curve in the direction sought with a large enough effect; inconclusive = small, poorly fitted or top-dose-only effect, or another doubt; inactive = no such curve, though single readings can be large; an effect the other way counts as inactive or inconclusive.

COc1cc2[nH]c(=O)n(CCCCCC(=O)N3CCN(c4ccccc4)CC3)c(=O)c2cc1OC	Pf growth 48h 7.4µM (no result: VACV Venus inh, Vaccinia mCherry)
CC(=O)n1cc([C@H]2C=C(C(=O)N3CCN(Cc4ccc5c(c4)OCO5)CC3)O[C@@H](OCCCCO)C2)c2ccccc21	Pf growth 96h inconclusive, Pf growth 48h 0.93µM
CN1CCN(Cc2ccc(Sc3ccc(Cl)cc3)c([N+](=O)[O-])c2)CC1	Pf growth 96h 0.17µM, Pf growth 48h inconclusive
Cc1ccc(C)c(N2CCN(S(=O)(=O)c3ccc4c(c3)NC(=O)CS4)CC2)c1	Pf growth 96h 7.4µM
COc1ccccc1C/C(N)=N/OC(=O)COc1ccc(C)cc1	Pf growth 96h 2.08µM (no result: VACV Venus inh, Vaccinia mCherry)
Cn1c(=O)n(Cc2ccccc2)c(=O)c2c1nc1n2CCN1c1ccccc1	none (no result: AMA1 RON2 block, Pf growth 96h, Pf growth 48h)
COc1ccc(/C(C)=N/N=C(N)N)c(O)c1	Pf growth 96h inconclusive
COc1ccc(Cl)cc1-n1cc(-c2ccccc2)nc1SCC(=O)Nc1ccc(C)cc1	none (no result: AMA1 RON2 block, Pf growth 96h, Pf growth 48h)
CC(=O)c1cc2c(cc1NC(=O)c1c(C)nn(-c3ccc(C)cc3)c1-n1cccc1)OCO2	none (no result: AMA1 RON2 block, Pf growth 96h, Pf growth 48h)
COc1cccc(CN2C(=O)CN(C3CCCCC3)C(=O)C2c2ccc(OC)c(OC)c2)c1 (stereo not drawn)	none (no result: AMA1 RON2 block, Pf growth 96h, Pf growth 48h)
Cc1cc(C)nc(SCC(=O)NC2=NN=C(c3ccc(Br)cc3)CS2)n1	Pf growth 96h inconclusive, Pf growth 48h inconclusive (no result: VACV Venus inh, Vaccinia mCherry)
COc1ccccc1C/C(N)=N/OC(=O)COc1cccc(C)c1	none
Cc1nn(C)c2c1c(-c1ccccc1)cc(=O)n2CC(=O)NC(C)(C)C	none (no result: AMA1 RON2 block, Pf growth 96h, Pf growth 48h)
COc1ccc(N2C(=O)[C@@H]3C[C@H]2CN3Cc2ccc3nccnc3c2)cc1Cl	none (no result: AMA1 RON2 block, Pf growth 96h, Pf growth 48h)
COc1ccc(C2=C(CN(C)C)C(c3ccccc3)c3ccccc3O2)cc1 (stereo not drawn)	AMA1 RON2 block inconclusive, VACV Venus inh inconclusive, Pf growth 96h 2.6µM, Pf growth 48h 4.7µM (no result: Vaccinia mCherry)
CCN(CC(=O)NC(c1ccccc1)c1ccccc1)Cc1nc2ccccc2c(=O)[nH]1	VACV Venus inh inconclusive, Pf growth 96h 7.4µM, Pf growth 48h 12µM
COc1ccc(-c2cn3cc(C(=O)NN)ccc3n2)cc1	VACV Venus inh inconclusive, Pf growth 96h 4.7µM, Vaccinia mCherry inconclusive
CCN(Cc1nc2ccccc2c(=O)[nH]1)Cc1nc2ccsc2c(=O)[nH]1	Pf growth 96h 1.5µM, Pf growth 48h inconclusive
O=C(O)c1ccc2c(c1)C(=O)N(c1ccccc1-c1ccccc1)C2=O	AMA1 RON2 block inconclusive
CCn1cc(C(=O)NCC(C)C)c(=O)c2cc(F)c(N3CCN(C(=O)c4ccco4)CC3)cc21	Pf growth 48h 4.1µM
COc1ccc(C(C)=O)c(Oc2cc(NN3CCCCC3)c([N+](=O)[O-])cc2[N+](=O)[O-])c1	VACV Venus inh 3.16µM, Vaccinia mCherry inconclusive
CCOC(=O)c1[nH]c(C)c(CCC(=O)Nc2c(C)cc(C)cc2C)c1C	none (no result: AMA1 RON2 block, Pf growth 96h, Pf growth 48h)
CCOc1ccc(C(C(=O)NCC2CCCO2)N(CCc2cccc(C)c2)C(=O)c2snc(C(N)=O)c2N)cc1 (stereo not drawn)	Pf growth 48h 9.28µM
Cc1ccc2[nH]cc(C(=O)NCc3cccs3)c(=O)c2c1	Pf growth 48h inconclusive
O=C(CSc1nnc(-c2ccc(Cl)cc2)o1)N1CCc2ccccc21	none (no result: AMA1 RON2 block, Pf growth 96h, Pf growth 48h)
NC(=O)c1ccccc1NS(=O)(=O)c1ccc2c(c1)OCCO2	none (no result: VACV Venus inh, Vaccinia mCherry, Pf growth 48h)
O=C(O)c1ccc(Cn2ccc3ccccc32)o1	none (no result: VACV Venus inh, Vaccinia mCherry)
CCn1cc(C(=O)NCc2ccco2)c(=O)c2cc(S(=O)(=O)N3CCc4ccccc4C3)ccc21	Pf growth 96h 5.2µM, Pf growth 48h 9.3µM (no result: VACV Venus inh, Vaccinia mCherry)
Cn1c(Cc2ccccc2)[n+](C)c2ccccc21	Pf growth 96h inconclusive, Pf growth 48h inconclusive
Cc1ccc(OCC(=O)Oc2cccc(C)c2C)cc1	Pf growth 96h 11.7µM (no result: VACV Venus inh, Vaccinia mCherry)
COc1ccc(C2N(c3cc(C)on3)C(=O)C3CCCN32)cc1 (stereo not drawn)	Pf growth 96h 3.3µM
CCn1cc(C(=O)NCc2ccco2)c(=O)c2cc(F)c(N3CCN(C(=O)c4ccco4)CC3)cc21	VACV Venus inh inconclusive, Pf growth 48h 7.4µM
COC(=O)c1cc2sccc2n1CC(=O)Nc1ccc(OC)c(OC)c1OC	Pf growth 48h 2.1µM
COc1ccc(CC(=O)NC2CC(=O)N(c3cccc(F)c3)C2)cc1OC (stereo not drawn)	none (no result: AMA1 RON2 block, Pf growth 96h, Pf growth 48h)
NNC(=O)c1ccc2nc(-c3ccc(Br)cc3)cn2c1	Pf growth 48h inconclusive
Cc1ccc(C(C)C)c(OCCCN(C)Cc2ccccc2)c1	Pf growth 96h inconclusive, Pf growth 48h 13µM
N=c1n(CC(=O)c2cccs2)c2ccccc2n1Cc1ccccc1	Pf growth 96h 4.65µM, Pf growth 48h inconclusive (no result: VACV Venus inh, Vaccinia mCherry)
